Assay results published in PubChem BioAssay AID1159580 (chemical genetic matrix, 2015).
Values joined by “and” are separate entries in the source; they are usually repeats but may differ in a detail not shown here. Equal values may be shown once. The whole screen tested about 5,500 compounds, of which about 2,000 (36%) were called active. Another 18% or so got no clear call; they are omitted. No stated cut-off is given here; in the data, active means normalized growth mostly below about 0.91 (no sharp cut-off); inconclusive means no clear call, values can overlap the other calls; inactive means mostly above about 0.92. This is one part of the list.

Assay: chemical genetic growth profiling, strain panel (AID 1159580);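 further: tested at 20 µM; growth read once vehicle control cultures reached saturation at 30 °C; 1 = growth at the plate median or of vehicle wells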
Settings: S. cerevisiae deletion strains, growth OD

Measured: normalized growth

CC(C)=CCCC1(C)C=Cc2c(O)c3c(c(CC=C(C)C)c2O1)OC12C(=CC4CC1C(C)(C)OC2(C/C=C(/C)C(=O)O)C4=O)C3=O (configuration not stated)
inactive: locus YAL021C, strain ccr4, stronger effect = lower value 0.954 | locus YBR021W, strain FUR4, stronger effect = lower value 0.99 | locus YBR171W, strain sec66, stronger effect = lower value 0.979 | locus YBR229C, strain ROT2, stronger effect = lower value 0.988 | locus YCL029C, strain bik1, stronger effect = lower value 0.987 | locus YCL069W, strain vba3, stronger effect = lower value 0.945 | locus YCR088W, strain abp1, stronger effect = lower value 0.943 | locus YDL005C, strain med2, stronger effect = lower value 0.959 | locus YDL040C, strain nat1, stronger effect = lower value 0.959 | locus YDL101C, strain DUN1, stronger effect = lower value 0.894 | locus YDL185W, strain tfp1, stronger effect = lower value 0.986 | locus YDR001C, strain nth1, stronger effect = lower value 0.952 | locus YDR101C, strain arx1, stronger effect = lower value 0.93 | locus YDR150W, strain NUM1, stronger effect = lower value 0.932 | locus YDR159W, strain sac3, stronger effect = lower value 0.957 | locus YDR195W, strain ref2 1.11 | locus YDR334W, strain swr1, stronger effect = lower value 0.916 | locus YEL037C, strain rad23, stronger effect = lower value 0.967 | locus YEL061C, strain CIN8 (second series), stronger effect = lower value 0.935 | locus YER016W, strain bim1, stronger effect = lower value 0.967 | locus YER110C, stronger effect = lower value 0.98 | locus YER111C, strain swi4, stronger effect = lower value 0.977 | locus YGL078C, strain dbp3, stronger effect = lower value 0.965 | locus YGL167C, strain pmr1, stronger effect = lower value 0.915 | locus YGL227W, strain vid30, stronger effect = lower value 0.985 | locus YGL240W, strain doc1, stronger effect = lower value 0.966 | locus YGR252W, strain gcn5, stronger effect = lower value 0.882 | locus YHR079C, strain IRE1 (second series), stronger effect = lower value 0.98 | locus YHR079C, strain IRE1, stronger effect = lower value 0.89 | locus YHR094C, strain hxt1, stronger effect = lower value 0.983 | locus YIL073C, strain SPO22, stronger effect = lower value 0.796 | locus YIR030C, strain dcg1, stronger effect = lower value 0.967 | locus YJL092W, strain hpr5, stronger effect = lower value 0.946 | locus YJL115W, strain asf1, stronger effect = lower value 0.951 | locus YJL134W, strain LCB3, stronger effect = lower value 0.982 | locus YJL154C, strain vps35, stronger effect = lower value 0.983 | locus YJL168C, strain set2, stronger effect = lower value 0.98
0.85 (active) and 0.869 (inactive): locus YHR030C, strain SLT2, stronger effect = lower value
active: locus YAL013W, strain DEP1, stronger effect = lower value 0.887 | locus YAL026C, strain drs2, stronger effect = lower value 0.895 | locus YAL030W, strain snc1, stronger effect = lower value 0.925 | locus YBL061C, strain skt5, stronger effect = lower value 0.87 | locus YBR009C, strain hhf1, stronger effect = lower value 0.803 | locus YBR023C, strain chs3, stronger effect = lower value 0.84 | locus YBR231C, strain swc5, stronger effect = lower value 0.559 | locus YBR279W, strain paf1, stronger effect = lower value 0.815 | locus YCL011C, strain gbp2, stronger effect = lower value 0.835 | locus YCL016C, strain dcc1, stronger effect = lower value 0.853 | locus YCL061C, strain MRC1, stronger effect = lower value 0.907 | locus YDL035C, strain GPR1, stronger effect = lower value 0.736 | locus YDL074C, strain BRE1, stronger effect = lower value 0.691 | locus YDL192W, strain arf1, stronger effect = lower value 0.901 | locus YDR069C, strain doa4, stronger effect = lower value 0.821 | locus YDR137W, strain rgp1, stronger effect = lower value 0.713 | locus YDR162C, strain NBP2, stronger effect = lower value 0.296 | locus YDR297W, strain sur2, stronger effect = lower value 0.889 | locus YDR318W, strain mcm21, stronger effect = lower value 0.879 | locus YDR335W, strain msn5, stronger effect = lower value 0.902 | locus YDR388W, stronger effect = lower value 0.897 | locus YDR392W, strain spt3, stronger effect = lower value 0.223 | locus YDR502C, strain sam2, stronger effect = lower value 0.849 | locus YEL003W, strain gim4, stronger effect = lower value 0.863 | locus YEL061C, strain CIN8, stronger effect = lower value 0.881 | locus YER015W, strain faa2, stronger effect = lower value 0.785 | locus YER155C, strain BEM2 (second series), stronger effect = lower value 0.758 | locus YER155C, strain BEM2, stronger effect = lower value 0.83 | locus YER167W, strain BCK2, stronger effect = lower value 0.874 | locus YFR010W, strain ubp6, stronger effect = lower value 0.891 | locus YGL086W, strain mad1, stronger effect = lower value 0.892 | locus YGL173C, strain kem1, stronger effect = lower value 0.82 | locus YGL248W, strain PDE1, stronger effect = lower value 0.791 | locus YGL253W, strain hxk2, stronger effect = lower value 0.877 | locus YGR135W, strain pre9, stronger effect = lower value 0.885 | locus YGR229C, strain SMI1, stronger effect = lower value 0.244 | locus YHR013C, strain ard1, stronger effect = lower value 0.605 | locus YHR027C, strain rpn1, stronger effect = lower value 0.894 | locus YHR129C, strain ARP1, stronger effect = lower value 0.808 | locus YHR142W, strain chs7, stronger effect = lower value 0.818 | locus YHR200W, strain rpn10, stronger effect = lower value 0.914 | locus YIL066C, strain RNR3, stronger effect = lower value 0.606 | locus YIL125W, strain kgd1, stronger effect = lower value 0.927 | locus YJL095W, strain BCK1 (second series), stronger effect = lower value 0.871 | locus YJL095W, strain BCK1, stronger effect = lower value 0.732 and 0.878 | locus YJL129C, strain trk1, stronger effect = lower value 0.653 | locus YJL164C, strain tpk1, stronger effect = lower value 0.758 | locus YJL166W, strain qcr8, stronger effect = lower value 0.77 | locus YJL187C, strain SWE1 (second series), stronger effect = lower value 0.838
